Reference: PubChem BioAssay (EPA / NIEHS)
Several values for one entry are separate records, joined by “and”; a condition that tells them apart may be missing. Equal entries are not always repeated. More than one record can exist for a structure, and the calls need not agree. Activity calls are given as the source filed them. The calls were made as follows: active = hit-call score of the fitted dose curve at least 0.9, where 1 is the maximum; inactive = score below 0.9.

How the values were obtained:
[1] = CEETOX_H295R_PROG: CeeTox H295R High-throughput Steroidogenesis Assay for Progesterone (PROG) (AID 2283442); settings: actives raise or lower the signal;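 as to AC50: human H295R adrenal cells primed with 10 µM forskolin before dosing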
Procedure, shortened: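 Measured analyte is progesterone secreted by H295R cells at 48 h of chemical treatment, following 10 uM forskolin priming. Quantitation used HPLC-MS/MS against a 7-point standard curve; cytotoxicity was checked by MTT absorbance.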

[2] = read-out: Tumor necrosis factor receptor superfamily member 6 (Homo sapiens) (UniProt P25445); assay: LTEA_HepaRG_FAS: Life Technologies and Expression Analysis (LTEA) Assay for Fas cell surface death receptor (FAS) using HepaRG (AID 2283447); settings: mRNA level, 48 h; actives raise or lower the signal
Procedure, shortened: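 Differentiated HepaRG cells in serum-free induction medium were exposed 48 h to 8 half-log concentrations up to 100 uM in 0.5% DMSO, in duplicate. FAS mRNA was measured by qRT-PCR normalised to ACTB, GAPDH and POLR2A; bidirectional fit versus DMSO.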

[3] = read-out: Fatty acid synthase (Homo sapiens) (UniProt P49327); assay: LTEA_HepaRG_FASN: Life Technologies and Expression Analysis (LTEA) Assay for Fatty Acid Synthase (FASN) using HepaRG (AID 2283448); settings: mRNA level, 48 h; actives raise or lower the signal;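 as to AC50: differentiated human HepaRG liver cells in serum-free induction medium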
Procedure, shortened: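 FASN transcript measured by TaqMan qRT-PCR, normalised to three housekeeping genes, after 48 h chemical exposure of HepaRG cells. Eight-point half-log series from 100 uM in 0.5% DMSO, duplicates; gain or loss fitted against vehicle.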

[4] = read-out: Cyclin D2 (CCND2), CCND2 (gene 894); assay: LTEA_HepaRG_CCND2: Life Technologies and Expression Analysis (LTEA) Assay for Cyclin D2 (CCND2) using HepaRG (AID 2283449); settings: mRNA level, 48 h; actives raise or lower the signal;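 also: CCND2 transcript measured by TaqMan qRT-PCR and normalised to three housekeeping genes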
Procedure, shortened: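 HepaRG, 48 h dosing, 8-pt half-log curve from 100 uM, 0.5% DMSO; duplicate wells. Readout: CCND2 transcript by microfluidic qRT-PCR, housekeeping-normalised; bidirectional fit vs DMSO baseline.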

[5] = read-out: Cyclin Dependent Kinase Inhibitor 1A (CDKN1A), CDKN1A (gene 1026); assay: LTEA_HepaRG_CDKN1A: Life Technologies and Expression Analysis (LTEA) Assay for Cyclin Dependent Kinase Inhibitor 1A (CDKN1A) using HepaRG (AID 2283450); settings: mRNA level, 48 h; actives raise or lower the signal
Procedure, shortened: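 Gain or loss of CDKN1A transcript is scored by bidirectional fitting against 0.5% DMSO vehicle. Human HepaRG cultures receive chemicals for 48 h across an 8-point series peaking at 100 uM; expression comes from qRT-PCR.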

[6] = read-out: Cyclin D1 (CCND1), CCND1 (gene 595); assay: LTEA_HepaRG_CCND1: Life Technologies and Expression Analysis (LTEA) Assay for Cyclin D1 (CCND1) using HepaRG (AID 2283451); settings: mRNA level, 48 h; actives raise or lower the signal;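 as to AC50: differentiated human HepaRG liver cells in serum-free induction medium; TaqMan qRT-PCR transcript level normalised to ACTB GAPDH and POLR2A housekeeping genes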
Procedure, shortened: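 Expression change is measured by qRT-PCR in HepaRG cells after 48 h treatment across eight concentrations topping at 100 uM, with duplicate wells and DMSO (0.5%) serving as baseline for bidirectional fitting.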

[7] = read-out: catalase (CAT), CAT (gene 847); assay: LTEA_HepaRG_CAT: Life Technologies and Expression Analysis (LTEA) Assay for catalase (CAT) using HepaRG (AID 2283452); settings: mRNA level, 48 h; actives raise or lower the signal;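 as to AC50: TaqMan qRT-PCR signal normalized to ACTB GAPDH and POLR2A housekeeping genes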
Procedure, shortened: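 HepaRG cells in serum-free induction medium, 0.5% DMSO vehicle, exposed 48 h in duplicate over 8 half-log concentrations from 100 uM. CAT mRNA measured by qRT-PCR, normalized to ACTB, GAPDH, POLR2A; bidirectional fit versus DMSO.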

[8] = read-out: flavin-containing dimethylaniline monooxygenases 3 (FMO3), FMO3 (gene 2328); assay: LTEA_HepaRG_FMO3: Life Technologies and Expression Analysis (LTEA) Assay for flavin-containing dimethylaniline monooxygenases 3 (FMO3) using HepaRG (AID 2283453); settings: mRNA level, 48 h; actives raise or lower the signal;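 as to AC50: differentiated human HepaRG liver cells in serum-free induction medium; FMO3 transcript by TaqMan qRT-PCR normalized to ACTB GAPDH and POLR2A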
Procedure, shortened: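 FMO3 transcript quantified by TaqMan qRT-PCR against three housekeeping genes after 48 h chemical exposure of HepaRG cells. Eight-point half-log series, top 100 uM, 0.5% DMSO vehicle; phenobarbital 1mM induction control; up- or down-regulation fitted.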

[9] = read-out: Cytochrome P450 (CYP1A1), CYP1A1 (gene 1543); assay: LTEA_HepaRG_CYP1A1: Life Technologies and Expression Analysis (LTEA) Assay for Cytochrome P450 (CYP1A1) using HepaRG (AID 2283454); settings: mRNA level, 48 h; actives raise or lower the signal
Procedure, shortened: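 Using HepaRG cultures with 0.5% DMSO as vehicle, eight-concentration exposures (max 100 uM) lasted 48 h. Transcript levels were measured by TaqMan qRT-PCR and normalized to ACTB, GAPDH and POLR2A.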

[10] = read-out: CFLAR gene, CFLAR (gene 8837); assay: LTEA_HepaRG_CFLAR: Life Technologies and Expression Analysis (LTEA) Assay for CFLAR gene using HepaRG (AID 2283455); settings: mRNA level, 48 h; actives raise or lower the signal
Procedure, shortened: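 qRT-PCR read-out (Fluidigm/TaqMan) of CFLAR mRNA, normalized to three housekeeping genes, in differentiated human HepaRG cells after 48 h chemical exposure; 8-point half-log series from 100 uM in 0.5% DMSO; bidirectional curve fitting versus DMSO.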

Fatty acid synthase (Homo sapiens), sequence (P49327 whole entry, looked up): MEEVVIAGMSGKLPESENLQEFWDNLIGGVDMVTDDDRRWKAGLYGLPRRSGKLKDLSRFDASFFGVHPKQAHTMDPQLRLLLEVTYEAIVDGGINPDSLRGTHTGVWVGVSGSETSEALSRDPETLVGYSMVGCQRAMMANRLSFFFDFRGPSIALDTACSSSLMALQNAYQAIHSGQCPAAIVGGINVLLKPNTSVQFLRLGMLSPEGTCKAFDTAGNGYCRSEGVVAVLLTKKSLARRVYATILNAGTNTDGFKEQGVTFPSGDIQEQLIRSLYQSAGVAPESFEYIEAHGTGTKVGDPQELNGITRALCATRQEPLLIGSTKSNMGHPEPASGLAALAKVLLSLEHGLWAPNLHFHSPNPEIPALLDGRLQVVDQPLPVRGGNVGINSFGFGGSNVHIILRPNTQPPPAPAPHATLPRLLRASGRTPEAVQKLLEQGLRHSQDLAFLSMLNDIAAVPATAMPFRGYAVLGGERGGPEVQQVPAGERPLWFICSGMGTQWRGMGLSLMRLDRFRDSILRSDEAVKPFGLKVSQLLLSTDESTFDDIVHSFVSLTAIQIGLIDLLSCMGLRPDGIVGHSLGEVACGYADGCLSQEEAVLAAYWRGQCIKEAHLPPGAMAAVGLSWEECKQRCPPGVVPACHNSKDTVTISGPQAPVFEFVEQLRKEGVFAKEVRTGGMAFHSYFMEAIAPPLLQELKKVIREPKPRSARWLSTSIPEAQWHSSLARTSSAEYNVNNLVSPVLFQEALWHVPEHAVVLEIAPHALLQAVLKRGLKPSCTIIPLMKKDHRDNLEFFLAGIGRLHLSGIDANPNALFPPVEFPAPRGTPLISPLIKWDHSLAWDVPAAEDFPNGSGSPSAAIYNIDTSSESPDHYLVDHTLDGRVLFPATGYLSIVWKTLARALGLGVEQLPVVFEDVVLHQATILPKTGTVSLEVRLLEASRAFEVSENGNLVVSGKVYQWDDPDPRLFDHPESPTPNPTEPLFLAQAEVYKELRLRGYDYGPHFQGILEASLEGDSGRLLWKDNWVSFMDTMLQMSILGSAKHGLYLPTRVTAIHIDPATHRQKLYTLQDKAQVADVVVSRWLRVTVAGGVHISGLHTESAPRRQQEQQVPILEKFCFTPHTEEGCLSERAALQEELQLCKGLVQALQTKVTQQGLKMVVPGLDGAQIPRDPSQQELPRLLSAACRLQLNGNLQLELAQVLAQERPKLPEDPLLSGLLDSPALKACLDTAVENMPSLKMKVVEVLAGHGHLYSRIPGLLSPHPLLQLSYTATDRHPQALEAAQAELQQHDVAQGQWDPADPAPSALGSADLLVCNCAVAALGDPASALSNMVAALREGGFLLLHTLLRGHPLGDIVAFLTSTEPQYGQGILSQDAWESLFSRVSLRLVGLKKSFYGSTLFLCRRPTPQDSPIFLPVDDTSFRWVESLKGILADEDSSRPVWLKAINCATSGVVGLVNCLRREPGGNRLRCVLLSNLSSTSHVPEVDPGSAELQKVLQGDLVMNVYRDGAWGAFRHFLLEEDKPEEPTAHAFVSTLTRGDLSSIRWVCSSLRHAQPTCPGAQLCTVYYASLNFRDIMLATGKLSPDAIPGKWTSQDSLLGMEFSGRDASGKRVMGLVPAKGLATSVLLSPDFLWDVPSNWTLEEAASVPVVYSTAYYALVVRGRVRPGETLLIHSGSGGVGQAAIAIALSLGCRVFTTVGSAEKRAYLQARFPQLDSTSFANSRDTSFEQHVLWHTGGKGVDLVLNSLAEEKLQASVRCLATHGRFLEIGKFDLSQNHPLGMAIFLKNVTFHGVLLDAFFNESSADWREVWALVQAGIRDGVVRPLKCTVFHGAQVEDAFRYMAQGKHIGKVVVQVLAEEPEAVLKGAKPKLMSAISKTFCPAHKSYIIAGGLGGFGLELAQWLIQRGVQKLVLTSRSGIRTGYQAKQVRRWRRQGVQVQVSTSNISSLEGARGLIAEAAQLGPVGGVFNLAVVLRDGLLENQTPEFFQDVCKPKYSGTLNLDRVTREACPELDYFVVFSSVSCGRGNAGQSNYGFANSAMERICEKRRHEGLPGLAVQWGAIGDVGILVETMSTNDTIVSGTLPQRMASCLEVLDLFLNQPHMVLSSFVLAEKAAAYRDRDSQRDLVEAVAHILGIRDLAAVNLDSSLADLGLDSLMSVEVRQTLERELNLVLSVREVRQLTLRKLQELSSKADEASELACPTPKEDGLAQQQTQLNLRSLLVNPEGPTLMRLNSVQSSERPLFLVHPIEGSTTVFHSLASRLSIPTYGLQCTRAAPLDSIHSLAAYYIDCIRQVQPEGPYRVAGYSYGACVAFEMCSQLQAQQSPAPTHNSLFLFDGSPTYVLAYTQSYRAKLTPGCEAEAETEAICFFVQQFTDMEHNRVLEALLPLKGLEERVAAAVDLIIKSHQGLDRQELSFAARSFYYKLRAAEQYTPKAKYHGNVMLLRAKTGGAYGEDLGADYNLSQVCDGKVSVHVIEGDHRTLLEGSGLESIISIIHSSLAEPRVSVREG

CNC(=S)S
outcome [1]: inactive | outcome [2]: inactive | outcome [3]: inactive | outcome [4]: inactive | outcome [5]: inactive | outcome [6]: inactive | outcome [7]: inactive | outcome [8]: inactive | AC50 [9]: 50 µM (active) | outcome [10]: inactive

C=CCC1=C(C)C(OC(=O)C2C(C=C(C)C)C2(C)C)CC1=O (stereo not drawn)
outcome [1]: inactive | outcome [2]: inactive | outcome [3]: inactive | outcome [4]: inactive | outcome [5]: inactive | AC50 [6]: 88.2 µM (active) | outcome [6]: inactive | AC50 [7]: 83.6 µM (active) and 16.6 µM (active) | outcome [7]: inactive | AC50 [8]: 80.2 µM (active) | outcome [8]: inactive | AC50 [9]: 50 µM (active) and 31.8 µM (active) and 35.1 µM (active) | outcome [10]: inactive

C=CC1(C)OC(=O)N(c2cc(Cl)cc(Cl)c2)C1=O (stereo not drawn)
AC50 [1]: 17.5 µM (active) | outcome [2]: inactive | outcome [3]: inactive | outcome [4]: inactive | outcome [5]: inactive | outcome [6]: inactive | outcome [7]: inactive | outcome [8]: inactive | AC50 [9]: 24.6 µM (active) | outcome [10]: inactive

CC(C)Oc1cc(-n2nc(C(C)(C)C)oc2=O)c(Cl)cc1Cl
outcome [1]: inactive | outcome [2]: inactive | outcome [3]: inactive | AC50 [5]: 84.1 µM (active) | outcome [6]: inactive | AC50 [7]: 50 µM (active) | AC50 [8]: 61.5 µM (active) | AC50 [9]: 13.2 µM (active) | outcome [10]: inactive

CCOP(=S)(OCC)SCn1c(=O)oc2cc(Cl)ccc21
AC50 [1]: 3.23 µM (active) | outcome [2]: inactive | outcome [3]: inactive | outcome [4]: inactive | outcome [5]: inactive | outcome [6]: inactive | outcome [7]: inactive | outcome [8]: inactive | AC50 [9]: 53.7 µM (active) | outcome [10]: inactive

CCON=C(CC)C1=C(O)CC(c2c(C)cc(C)cc2C)CC1=O (stereo not drawn)
outcome [1]: inactive | outcome [2]: inactive | AC50 [3]: 50 µM (active) | outcome [4]: inactive | outcome [5]: inactive | outcome [6]: inactive | outcome [7]: inactive | outcome [8]: inactive | outcome [9]: inactive | outcome [10]: inactive

CO/C=C(/C(=O)OC)c1ccccc1Oc1cc(Oc2ccccc2C#N)ncn1
AC50 [2]: 78.4 µM (active) and 82.9 µM (active) and 81.6 µM (active) | AC50 [3]: 90.5 µM (active) and 91.3 µM (active) and 91 µM (active) | outcome [4]: inactive | AC50 [5]: 79.5 µM (active) and 78.9 µM (active) | AC50 [6]: 12.6 µM (active) | outcome [6]: inactive | AC50 [7]: 75.5 µM (active) and 69.5 µM (active) and 74.7 µM (active) | AC50 [8]: 79.3 µM (active) and 78.7 µM (active) and 76.5 µM (active) | AC50 [9]: 27 µM (active) and 25.2 µM (active) and 19 µM (active) | AC50 [10]: 30.5 µM (active) | outcome [10]: inactive

Oc1ccccc1-c1ccccc1
AC50 [1]: 50 µM (active) | outcome [1]: inactive | outcome [2]: inactive | outcome [3]: inactive | outcome [4]: inactive | outcome [5]: inactive | outcome [6]: inactive | outcome [7]: inactive | outcome [8]: inactive | outcome [9]: inactive | outcome [10]: inactive

CC1COC(Cn2cncn2)(c2ccc(Oc3ccc(Cl)cc3)cc2Cl)O1 (stereo not drawn)
outcome [1]: inactive | AC50 [2]: 17.9 µM (active) | AC50 [3]: 29.7 µM (active) | outcome [4]: inactive | AC50 [5]: 12.7 µM (active) | AC50 [6]: 83.9 µM (active) | AC50 [7]: 17.4 µM (active) | AC50 [8]: 22.2 µM (active) | AC50 [9]: 12.2 µM (active) | outcome [10]: inactive

CON(C)C(=O)Nc1ccc(Cl)c(Cl)c1
outcome [1]: inactive | outcome [2]: inactive | AC50 [3]: 4.86 µM (active) | outcome [4]: inactive | AC50 [5]: 85.8 µM (active) | AC50 [6]: 26.6 µM (active) | outcome [7]: inactive | AC50 [8]: 50 µM (active) | AC50 [9]: 72.7 µM (active) | outcome [10]: inactive

CCOC(=O)CC(SP(=S)(OC)OC)C(=O)OCC (stereo not drawn)
AC50 [1]: 21 µM (active) | outcome [2]: inactive | outcome [4]: inactive | outcome [5]: inactive | outcome [6]: inactive | outcome [7]: inactive | outcome [8]: inactive | AC50 [9]: 22.8 µM (active) | outcome [10]: inactive

N#CC(CCc1ccc(Cl)cc1)(Cn1cncn1)c1ccccc1 (stereo not drawn)
AC50 [1]: 0.627 µM (active) | AC50 [2]: 76.1 µM (active) | AC50 [3]: 91.1 µM (active) | outcome [4]: inactive | AC50 [5]: 60.9 µM (active) | AC50 [6]: 71.5 µM (active) | AC50 [7]: 54.5 µM (active) | AC50 [8]: 72.9 µM (active) | AC50 [9]: 9.8 µM (active) | outcome [10]: inactive
